PubChem BioAssay
The source made the active and inactive calls. Unless noted, how the calls were made is not given here.

Experiments:
[1] = tested on: Wnt5a (protein binding on small-molecule microarray); assay: small molecules binding Wnt5a protein – biophysical, small-molecule microarray, 635/667 nm fluorescence, primary screen (AID 1142); conditions: 635 nm fluorescence, higher = more signal;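 further: fluorescence read at 667 nm with signal to noise per printed feature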
[2] = ATP-based viability of Huh7 replicon cells – cell-based, CellTiter-Glo luminescence, basal, 48 h, cytotoxicity control for HCV replication inhibitor project, primary screen (AID 1143); conditions: higher = more signal, called active from +8 up or from −8 down;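 further: Huh7 hepatoma cells carrying a hepatitis C replication reporter with no stimulus; test concentration not given here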
[3] = Pseudomonas biofilm growth suppression – PAO1 strain, BacTiter-Glo luminescence, LB-PBS, primary screen (AID 1144); conditions: P. aeruginosa PAO1 biofilm, 12 h, higher = more signal
[4] = basal CRE-LacZ reporter activity in PC12 – cell-based, unstimulated, primary screen (AID 1145); conditions: no forskolin, luminescence, 4.5 h, higher = more signal, called active from +8 up or from −8 down
[5] = forskolin-driven CRE-LacZ activity in PC12 – cell-based, CRE-LacZ reporter, forskolin-stimulated, primary screen (AID 1146); conditions: luminescence, 4.5 h, higher = more signal, called active from +8 up or from −8 down;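 further: PC12 cells with 6xCRE LacZ reporter stimulated by forskolin 10 µM; beta-galactosidase reporter signal reflecting CREB driven transcription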
[6] = biological target: Streptavidin (Streptomyces avidinii) (UniProt P22629); assay: compounds binding control protein streptavidin – biophysical, small-molecule microarray, 635/667 nm fluorescence, artefact control for SMM compound annotation, primary screen (AID 1147); conditions: higher = more signal;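 further: signal reflects streptavidin binding to arrayed compounds as a control protein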
[7] = probe aInhba binding on compound microarray – biochemical, small-molecule microarray, 635/667 nm fluorescence, primary screen (AID 1148); conditions: higher = more signal;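 further: score merges 667nm spot fluorescence with signal-to-noise for antibody binding to printed compounds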
Torsin-1A (Homo sapiens) [8] = biological target: Torsin-1A (Homo sapiens) (UniProt O14656); assay: TOR1A wild-type binding on microarray – cell lysate, small-molecule microarray, lysate, 635/667 nm, primary screen (AID 1149); conditions: COS7 hTOR1A-WT lysate, 635 nm fluorescence, higher = more signal
Torsin-1A (Homo sapiens) [9] = biological target: Torsin-1A (Homo sapiens) (UniProt O14656); assay: torsin A mutant lysate binding on microarrays – cell lysate, small-molecule microarray, COS7 lysate, 635/667 nm fluorescence, primary screen (AID 1150); conditions: COS7 hTOR1A mutant lysate, 635 nm fluorescence, higher = more signal;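 further: score pools 667 nm emission and signal to noise measuring lysate protein binding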
[10] = tested on: Sonic hedgehog protein (Shh); assay: Sonic hedgehog microarray binding compounds – biochemical, small-molecule microarray, 635/667 nm fluorescence, primary screen (AID 1151); conditions: 635 nm fluorescence, higher = more signal;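 further: Shh protein binding to compounds spotted on small-molecule microarray slides; score combines spot fluorescence intensity with signal-to-noise across triplicate slides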

Sequence of Torsin-1A (Homo sapiens) (O14656 whole entry, looked up): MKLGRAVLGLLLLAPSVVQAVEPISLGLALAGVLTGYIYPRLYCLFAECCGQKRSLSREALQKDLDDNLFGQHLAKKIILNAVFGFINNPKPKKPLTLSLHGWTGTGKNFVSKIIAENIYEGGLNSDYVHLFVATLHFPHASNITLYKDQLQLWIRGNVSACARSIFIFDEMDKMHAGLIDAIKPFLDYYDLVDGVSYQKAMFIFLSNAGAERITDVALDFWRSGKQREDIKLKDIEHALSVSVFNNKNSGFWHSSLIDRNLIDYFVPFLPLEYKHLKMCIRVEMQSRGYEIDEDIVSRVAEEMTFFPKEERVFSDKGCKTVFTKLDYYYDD
Sequence of Streptavidin (Streptomyces avidinii) (P22629 whole entry, looked up): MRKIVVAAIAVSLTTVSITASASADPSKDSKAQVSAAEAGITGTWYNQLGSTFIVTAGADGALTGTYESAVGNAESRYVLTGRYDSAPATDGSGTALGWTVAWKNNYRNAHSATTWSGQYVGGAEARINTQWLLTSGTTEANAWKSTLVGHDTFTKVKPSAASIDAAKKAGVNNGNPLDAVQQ

Compound | composite z-score [1] | z-score [2] | z-score [3] | z-score [4] | z-score [5] | composite z-score [6] | composite z-score [7] | composite z-score (Torsin-1A (Homo sapiens) [8]) | composite z-score (Torsin-1A (Homo sapiens) [9]) | composite z-score [10]
COCCOC(=O)N1C(=O)[C@@]2(c3ccccc31)[C@H](C(=O)N1CCc3cc(OC)c(OC)cc3C1)[C@H]1C(=O)O[C@H](c3ccccc3)[C@H](c3ccccc3)N1[C@@H]2c1ccc(OCCO)cc1 | 0.146 | -0.704 (inactive) | 0.73 (inactive) | 0.685 (inactive) | -0.653 (inactive) | 0.547 | 0.0569 | 0.0657 | 1.21 | 1.41
C=CCNC(=O)[C@@H]1[C@H]2C(=O)O[C@H](c3ccccc3)[C@H](c3ccccc3)N2[C@H](c2ccc(O)cc2)[C@@]12C(=O)N(C(=O)OCCOC)c1ccc(C#CCNC(N)=O)cc12 | 0.468 | -2.23 (inactive) | -0.298 (inactive) | 0.35 (inactive) | 0.273 (inactive) | 0.61 | -0.131 | 0.699 | 0.594 | 1.45
C[N+](C)(C)CCCCNC(=O)[C@@H]1C[C@@H]2C(=O)N[C@@H](Cc3ccccc3)C(=O)N2[C@@H]1c1cccc(OCCO)c1 | 0.175 | -0.36 (inactive) | -0.314 (inactive) | -0.26 (inactive) | -0.471 (inactive) | -1.02 | -0.179 | 0.938 | 0.713 | 1.91
CC(C)N1C(=O)c2ccccc2[C@](C)(C(=O)NCCN2CCOCC2)[C@@H]1c1ccc(CO)cc1 | -0.568 | 0.0068 (inactive) | 0.358 (inactive) | 0.585 (inactive) | -0.875 (inactive) | -0.854 | -0.0719 | 0.0436 | 0.212 | -0.776
O=C(CS)NCCCCCCNC(=O)[C@@H]1C[C@@H]2C(=O)NCC(=O)N2[C@@H]1c1cccc(OCCO)c1 | 0.136 | 0.429 (inactive) | -0.865 (inactive) | -0.252 (inactive) | -0.695 (inactive) | 0.0478 | -0.613 | 1.29 | 1.28 | 0.88
Oc1ccc2cc[n+](Cc3sc4ccccc4c3Cl)cc2c1 | -0.127 | -0.683 (inactive) | -0.521 (inactive) | -0.374 (inactive) | 0.232 (inactive) | 0.361 | -0.12 | -0.648 | 0.11 | 1.53
Cc1ccc([C@@H]2C[C@@H](Sc3ccccc3)[C@H](C(=O)O)CN2S(=O)(=O)c2ccc(C)cc2)cc1 | 0.387 | -0.758 (inactive) | -0.606 (inactive) | -0.676 (inactive) | 0.762 (inactive) | 1.39 | 0.122 | 0.877 | 0.244 | -0.053
CCC[C@@H]1C[C@@]1(CCC)[C@@H](NS(=O)(=O)c1cccc2cccnc12)c1ccc(Cl)cc1 | 0.0298 | -2.15 (inactive) | -0.0939 (inactive) | -0.754 (inactive) | 0.852 (inactive) | 0.633 | 0.0966 | -0.405 | 0.177 | -1.33
C=C(/C(=C/C[C@H](OC(C)=O)c1ccc(CO)o1)c1cc(C(=O)OC)ccc1OC)C(C)C | 0.0267 | -3.56 (inactive) | 0.263 (inactive) | 2.22 (inactive) | 0.769 (inactive) | -0.489 | 0.0051 | -0.501 | 0.241 | 1.05
C=C[C@H](OC)[C@@H](OC(=O)Nc1ccc(OC)cc1)c1ccc(O)c(F)c1 | -0.311 | -3.6 (inactive) | -0.689 (inactive) | 1.24 (inactive) | 3.4 (inactive) | -1.2 | -0.179 | 0.732 | -0.11 | 0.665
C=C[C@H](CO)NS(=O)(=O)c1ccc(Br)cc1 | -0.269 | 0.116 (inactive) | 0.564 (inactive) | 0.643 (inactive) | 1.79 (inactive) | 0.257 | -0.159 | 0.0757 | -0.0632 | 0.156
CC(C)C[C@@H]1NC(=O)[C@H](C(C)C)NC(=O)[C@@]23C(=O)N[C@@H](Cc4ccccc4)C2[C@H](C)[C@@]2(C)O[C@H]2C3/C=C/CC/C=C/CNC1=O (stereo not given in full) | 0.513 | -3.05 (inactive) | -1.07 (inactive) | -0.319 (inactive) | -1.23 (inactive) | 0.186 | 0.399 | 0.356 | 0.0386 | 1.71
CC(C)C(O)C1C=CC2C(=O)NC(=O)C2N1Nc1ccc(Cl)cc1Cl (stereo not given) | -0.0055 | -0.158 (inactive) | 0.0631 (inactive) | 0.246 (inactive) | 0.0675 (inactive) | -0.204 | -0.0791 | 0.41 | 0.794 | 0.292
C=CCC(OC(C)=O)[C@@H]1[C@@H](N(Cc2ccc(-c3ccccc3)cc2)C(=O)c2cccc3ccccc23)c2cc(OCCCO)ccc2N1C(=O)c1ccc(-c2ccccc2)cc1 (stereo not given in full) | 0.0826 | -1.6 (inactive) | -0.915 (inactive) | 0.6 (inactive) | -0.531 (inactive) | 0.232 | 0.0979 | -0.0396 | 0.499 | 0.362
